Measured values: PubChem BioAssay (Tox21)
Results filed as inconclusive are left out. Calls of active or inactive are those of the source. The call rests on the fitted dose curve; in most records, active means well fitted inhibition curve with a large enough effect in the signal ratio in the repeat runs (not every such curve was filed as active); inconclusive means weak or mixed curves, or effect the other way; inactive means flat fitted curve, though single readings scatter; the % refers to the signal ratio.

Assay: cAMP Responsive Elements (CRE) small molecule antagonists, cell-based qHTS assay (AID 1963591)
Conditions: CRE-bla HEK293T, beta-lactamase FRET ratio; series mostly up to 92.4 µM; activity change, negative = inhibition: at the top concentration
Description: U.S. Tox21 Program National Center for Advancing Translational Sciences [NCATS] Division of Preclinical Innovation [DPI] U.S. Environmental Protection Agency [EPA] National Institutes of Environmental Health Sciences [NIEHS] National Toxicology Program [NTP] U.S. Food and Drug Administration [FDA] Tox21 Assay Overview: CREB (cyclic-AMP Responsive Element Binding Protein) is a cellular transcription factor. It binds to certain DNA sequences called cAMP Responsive Elements (CRE) and regulates the transcription of the genes. […] This cell line can be used to find agonists/antagonists of the cyclic AMP signaling pathway. The activation of the report gene under culture conditions can be detected by fluorescence intensity. This cell line has been used to screen the Tox21 10K compound library to […].
Tox21 Assay Protocol Summary: CRE-bla Hek 293T cells were suspended in assay medium (DMEM containing 10% dialyzed FBS, 0.1 mM NEAA, 1 mM sodium pyruvate and 25 mM HEPES) and dispensed at 2,000 cells/4 uL /well into 1536-well black wall/clear bottom plates using a Multidrop Combi (ThermoFisher Scientific, Waltham, MA) dispenser. After the assay plates were incubated at 37 C/5% CO2 for 18 hrs, 23 nL of compounds dissolved in DMSO, positive controls or DMSO only was transferred to the assay plate by a pintool workstation (Kalypsys, San Diego, CA), followed by addition of 1 […] uL of 1.25uM NKH477 (0.25 uM as final concentration) in assay medium using a Flying Reagent Dispenser (Aurora Discovery, San Diego, CA). The plates were incubated at 37 C and 5% CO2 for 3 hrs. Then 1 uL of LiveBLAzer B/G FRET substrate (Invitrogen, Carlsbad, CA) was added to each well using Bioraptr Flying Reagent Dispenser (FRD, Aurora Discovery, San Diego, CA). The plates were incubated at room temperature for 2 h.
On the % scale 0 is the no-effect control and ±100 the full control effect.

SMILES | activity change, negative = inhibition | Potency
CC1(C)[C@H]2CC[C@](C)(C2)[C@H]1O | 0.378% (inactive) | 
NS(=O)(=O)c1ccccc1Cl | 1.94% (inactive) | 
C#CC(C)(O)CC(C)C (stereo not given) | 0.825% (inactive) | 
Oc1ccc(C(c2ccc(O)cc2)C(Cl)(Cl)Cl)cc1 | -17.4% (inactive) | 
CCCc1c2oc(C(=O)O)cc(=O)c2cc2c(=O)cc(C(=O)O)n(CC)c12 | -7.21% [at 42.4 µM] (inactive) | 
CC(C)(CCl)c1ccccc1 | -6.72% (inactive) | 
Nc1ccc2c(S(=O)(=O)O)cccc2c1S(=O)(=O)O | -8.79% [at 42.4 µM] (inactive) | 
O=C[C@H](O)[C@H](O)[C@H](O)CO | -1% (inactive) | 
Fc1ccccc1-c1ccccc1 | -0.0755% (inactive) | 
COCCOCCOCCOCCO | -0.265% (inactive) | 
O=C(O)c1cc(=O)c2ccccc2o1 | -5.3% [at 42.4 µM] (inactive) | 
CCOC(=O)CN1CCCC1=O | 5.06% [at 42.4 µM] (inactive) | 
COC(=O)c1c(Cl)c(Cl)c(C(=O)OC)c(Cl)c1Cl |  | inactive
C=CC(=O)OCCN(CC)CC | 0.76% (inactive) | 
Cc1ccc2oc(=O)ccc2c1 |  | inactive
CCCC(C)C(O)CC (stereo not given) | -1.24% (inactive) | 
O=S(=O)(Oc1ccc(Cl)cc1Cl)c1ccccc1 |  | inactive
Cc1ccc(O)c([N+](=O)[O-])c1 | 7.99% (inactive) | 
CC1(C)C(=O)N(Br)C(=O)N1Cl | 0.202% (inactive) | 
CCCCN(CCCC)CCCCCCN(CCCC)CCCC | 8.78% (inactive) | 

SMILES | activity change, negative = inhibition | Potency
CCC(=O)OC(C)(C)C1CC=C(C)CC1 (stereo not given) | -1.83% (inactive) | 
CC(=O)N(c1onc(C)c1C)S(=O)(=O)c1ccc(N)cc1 | 4.19% [at 42.4 µM] (inactive) | 
CCCCCCCCCCCCCCC(=O)O | 2.79% (inactive) | 
Clc1cc(Cl)c(Cl)c(Cl)c1Cl | 3.44% (inactive) | 
CCCCCCCCCCCCCCCCCCOCC(O)CO (stereo not given) | 2.87% [at 42.4 µM] (inactive) | 
CC(=O)c1cc(C)oc1C | 1.08% (inactive) | 
CC(C)C(=O)C(C)C | -1.24% (inactive) | 
CC/C=C\C#N | 1.82% (inactive) | 
Nc1ccc(Cl)c(N)c1 |  | inactive
NC(=O)N[C@@H](CCC(=O)O)C(=O)O | -4.54% [at 42.4 µM] (inactive) | 
CCCCCCCC/C=C\CCCCCCCC(=O)OCCCC | -13.9% [at 18.9 µM] (inactive) | 
Nc1ccc(Oc2ccc(Cl)cc2)cc1 | -9.62% (inactive) | 
CNC(=O)Nc1ccc(Cl)c(Cl)c1 | 1.25% (inactive) | 
COC(=O)c1ccccc1C | 1.75% (inactive) | 
CC(C)S | -5.47% (inactive) | 
Cc1ccccc1C(=O)N1CC/C(=N\OS(=O)(=O)O)c2ccc(Cl)cc21 | 8.85% [at 42.4 µM] (inactive) | 
CC(=O)OC/C=C(\C)CC/C=C(\C)CCC=C(C)C | -3.71% (inactive) | 
CCOC(=O)CC(C(C)=O)C(C)=O | -7.01% (inactive) | 
CN(C)c1ccc(Cc2ccc(N(C)C)cc2)cc1 |  | inactive
COc1cc(C=O)ccc1OC(=O)C(C)C | 0.498% (inactive) | 
